Inhibition data for 29 molecules are collected here from PubChem BioAssay AID1259311 (ICCB-Longwood Screening Facility, Harvard Medical School, 2017).

Where “and” joins values, the source holds several entries; their conditions need not be identical. Equal values may be shown once. Hit rate of the full screen: of about 330,000 compounds, about 1,100 (0.33%) were called active. The sample holds actives, similar compounds and a random draw of the others, so the mix is not that of the screen. Values without a mark were called inactive. Cut-off read from the data, not from the text of the source: active = inhibition above about 85%; inactive = the rest.

A short description of this test: growth inhibition of S. aureus RN4220, primary screen, OD600 (AID 1259311).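 Note: plate controls were untreated cells for no effect and reference antibiotic for full effect.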 The conditions noted are these: OD600, 16 h, stronger effect = higher value.
On to `Cc1ccc(OCC(=O)NCCCNC(=O)c2ccco2)cc1C`, for which the inhibition (commonly the relative decrease from the control value, in per cent) was -1.59%. The result for `N#CC(=NNc1ccc(Cl)cc1)C(=N)N1CCCCC1` reads -2.55%. Regarding `COc1ccc(CS(=O)/C(Cl)=C(/Cl)C(=O)Nc2ccc(OC)nc2)cc1` (centres undefined), the inhibition is 1.8%. For `O=C(NN=Cc1cccc(OCC(=O)N2CCCC2)c1)C(=O)Nc1ccccc1F`, the inhibition was 5.07%. In the case of `CC(C)(C)OC(=O)C1=C(CO)CS[C@@H]2[C@H](NC(=O)Cc3ccccc3)C(=O)N12` it was 99.2% (active); in that of `COc1ccc(C=NNC(=O)C(=O)N2CCCCCC2)cc1`, 0.0129%. In the case of `COc1cccc(C2=CC(=O)CC(c3ccc4c(c3)OCO4)C2)c1OC` (centres undefined) it was 4.85%; in that of `CCCOc1ccc(NC=CC(=O)C(C)(C)C)cc1`, 7.56%.

Turning to `CC(Oc1ccc2ccccc2c1)C(=O)NNC(=S)NC(=O)c1ccco1` (centres undefined), the inhibition was 92.3% (active). In the case of `Cc1ccc(N2C(=O)N3C(c4ccc(Br)cc4)C4C(=O)N(C(C)(C)C)C(=O)C4[C@]3(C)C2=O)cc1` (some centres undefined) it was 5.35%; in that of `O=C1C=C(c2ccc3ncccc3c2)CC(c2ccc(F)cc2)C1` (centres undefined), -2.12%. In the case of `CC(C)(C=NO)N(O)C=C1C=CC(=O)C=C1` it was 1.68%; in that of `O=C(Nc1nnc(-c2ccccc2)o1)c1cc(-c2cccs2)nc2ccccc12`, 100% (active); in that of `COc1ccc(CCN2C(=O)CSC2=NNC(=O)c2cccs2)cc1OC`, 2.01%. In the case of `O=C(NN=Cc1ccc(OC(F)F)cc1OC(F)F)c1ccc(Br)cc1` it was 3.44%; in that of `CCN(CC)S(=O)(=O)c1cccc(-c2n[nH]c(=S)n2N=Cc2ccc(OC)cc2)c1`, 15%; in that of `CCN(CC)c1ccc(C(=O)c2cnc(N=CN(C)C)s2)cc1`, 8.12%. For the molecule `COc1ccc(C=NNC(=O)c2ccccc2OC)cc1COc1ccccc1[N+](=O)[O-]`, the inhibition was 4.25%.

As for `COC(=O)C1=C(C)N(c2ccc(C)cc2)/C(=C/c2ccc(O)cc2)C1=O`, the inhibition is 84.9% (active).

`COc1ccc(-c2csc3ncnc(N4CCN(S(=O)(=O)c5ccccc5C#N)CC4)c23)cc1`: the inhibition was 96.6% (active). As for `Cc1c(NC(=O)C(=O)C=C(O)c2ccccc2)c(=O)n(-c2ccccc2)n1C`, the inhibition was -0.817%.

On to `Cc1c(CCOC(=O)CC23CC4CC(CC(C)(C4)C2)C3)sc[n+]1Cc1ccc([N+](=O)[O-])cc1`, for which the inhibition was 100% (active) and 99.7% (active).

As to `CC(=NNC(=O)c1nnn(-c2nonc2N)c1CSc1ccc(C)cc1)c1ccco1`, the inhibition was 4.06%. `Cc1nnc(SCC(=O)Nn2cnnc2)s1`: the inhibition is 2.92%. The result for `O=C(NOCc1ccccc1)c1cccc([N+](=O)[O-])c1` reads 4.41%; that for `COc1ccc2c(c1)C(=O)CC(c1ccccc1)O2` (centres undefined), 2.06%. On to `N#CC(=C(O)c1ccco1)c1ccccn1`, for which the inhibition is 2.69%. In the case of `COc1ccc(S(=O)(=O)N2CCN(c3ncnc4c(-c5ccccc5)nsc34)CC2)cc1`, the inhibition was 4.04%. In the case of `COC(=O)[C@]1(C)NC(c2ccc(-c3cccc(Cl)c3)c(OC)c2)C2C(=O)N(C)C(=O)C21` (some centres undefined) it was 4.06%.
